Compound activity from PubChem.
In the library only some 6.2% were active in any assay of this set; here they are far more common.
Lassa entry inh: Lassa virus entry inhibition | Lassa virus pseudotype entry inhibition, cell reporter | Potency, µM (doses to about 37.9 µM), most hits filed as inhibitors | 300,000 tested, 1.2% active | AID 540256; calls by dose curve; tested in HEK293 cells; note: nearly all actives have a fitted effect of over 50% in size
MARV entry inh: Marburg virus entry inhibition; Marburg virus pseudotyped entry inhibition, cell reporter; Potency, µM (titrated, usually from 37.8 µM), actives largely listed as inhibitors; 300,000 tested, 1.8% active; AID 540276; calls by dose curve; tested in HEK293 cells
HCMV inh: human cytomegalovirus inhibition; HFF cells, HCMV-luciferase reporter, 72 h; hits give low values; activity change, negative = inhibition, % at 57.5 µM; 410,000 tested, 4.5% active; AID 1259415; in the data active = activity change below about -60%; inconclusive = no clear call, values can overlap the other calls; inactive = above about -39%
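Human foreskin fibroblasts infected with luciferase-reporter HCMV at MOI 1 PFU/cell, compounds at two doses. Luciferase measured 72 h post infection; normalized to buffer-only basal and Salinomycin (10uM) controls.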
FMDV inh: blocks foot and mouth disease virus; AID 1159524; 410,000 tested, 1.2% active; FMDV antiviral cell-based qHTS; Potency, µM (top dose mostly 57.9 µM), usual class: inhibitors; calls by dose curve; tested in HEK293T cells; note: read-out not given here; nearly all actives have a fitted effect of over 45% in size
Each line names hits and unclear results; the compound was inactive in the other large screens.

O=C(CSC1=Nc2ccccc2C2=NC(Cc3c[nH]c4ccccc34)C(=O)N12)NC1CCCCC1 (stereo unspecified)	Lassa entry inh inconclusive
CCC(=O)NC(c1ccc(OC)cc1)c1c(O)ccc2ccccc12 (stereo unspecified)	none (no result: Lassa entry inh, MARV entry inh)
FC(F)(F)c1ccc2c(c1)N(CCCN1CCN(CCCl)CC1)c1ccccc1S2	Lassa entry inh inconclusive, MARV entry inh 20µM, HCMV inh -73, FMDV inh 11µM
Cc1ccc(NS(=O)(=O)c2cccc(C(=O)NC3CCN(Cc4ccccc4)CC3)c2)c(C)c1	FMDV inh inconclusive (no result: Lassa entry inh, MARV entry inh)
Cc1onc(-c2c(F)cccc2Cl)c1C(=O)N1CCN(c2ncc(Br)cn2)CC1	Lassa entry inh inconclusive, MARV entry inh inconclusive, FMDV inh 28.2µM
CCCCOCCCNC(=O)C[C@@H]1C[C@@]2(C(=O)OC)CC(C)(C)CC=C2N(Cc2ccco2)C1=O	none (no result: Lassa entry inh, MARV entry inh)
CC(C)C[C@H]1CNC(=S)N1CC1CCCN1C[C@H](CC(C)C)N1C[C@H](Cc2ccc(O)cc2)N(CC2CCCCC2)C1=S (stereo partly specified)	HCMV inh -98 (no result: Lassa entry inh, MARV entry inh)
Cc1nn(C)c(C)c1NC(=O)COc1ccc(Cl)cc1Br	Lassa entry inh inconclusive, MARV entry inh inconclusive, HCMV inh -93, FMDV inh inconclusive
CNc1ccc(Br)cc(C(=O)/C=C/c2ccc3c(c2)OCO3)c1=O	Lassa entry inh inconclusive, FMDV inh inconclusive
COC(=O)Cc1c(O)ccn(CCc2c[nH]c3ccc(OC)cc23)c1=O	HCMV inh -73.1
COc1ccc(C(=O)Nc2nnc(S(=O)(=O)N(C)c3ccc(Cl)cc3)s2)cc1OC	none (no result: MARV entry inh)
COC(=O)c1ccccc1NC(=O)CN1CCc2ccccc2C1	none
O=C(N/N=C1\CC(c2ccccc2)Oc2ccccc21)c1ccc(O)cc1 (stereo unspecified)	Lassa entry inh inconclusive, HCMV inh inconclusive
COC(=O)C1CCN(S(=O)(=O)CCNC(=O)c2ccccc2)CC1	none (no result: Lassa entry inh, MARV entry inh)
COc1ccc2[nH]cc(CCNc3ncncc3-c3ccccc3C)c2c1	FMDV inh 20µM (no result: Lassa entry inh, MARV entry inh, HCMV inh)
Cc1nnc2n1N=CC=C(c1ccccc1)S2	Lassa entry inh inconclusive, MARV entry inh inconclusive, HCMV inh -99, FMDV inh inconclusive
COc1ccc(C(=O)Nn2c(SCC(=O)NCc3ccco3)nc3ccccc3c2=O)cc1	Lassa entry inh 1µM, MARV entry inh 0.4µM, HCMV inh -73, FMDV inh 14µM
CC(=O)c1cccc(NC(=O)NCCc2c[nH]c3ccccc23)c1	HCMV inh -82
O=C(OCc1cc(=O)n2nc(C3CCCCC3)sc2n1)c1ccc(F)cc1	none (no result: MARV entry inh)
Cc1sc(NC(=O)c2ccccc2)c(C(=O)NCCN(C)C)c1C	MARV entry inh 20.6µM
CC(=O)/C(=N\Nc1ccccc1Cl)Sc1nnc(-c2ccccc2)n1-c1ccccc1	HCMV inh -61
c1ccc(CNc2nc(-c3ccccc3)nc3ccccc23)cc1	MARV entry inh inconclusive, HCMV inh inconclusive
Cc1cc(C)n(Cc2ccc(C(=O)N/N=C/c3ccc(-c4ccc([N+](=O)[O-])cc4)o3)o2)n1	MARV entry inh inconclusive, HCMV inh -64
O=C(COC(=O)c1ccccc1O)NCc1ccccc1Cl	HCMV inh -64.7 (no result: Lassa entry inh, MARV entry inh)
CC(=O)C1=C(C)N(Cc2ccccc2)C(=O)N[C@H]1c1ccc(Br)cc1	none (no result: Lassa entry inh, HCMV inh, FMDV inh)
CN(Cc1ccc(OCC(O)CN2CCCCC2)cc1)Cc1ccnc2ccccc12 (stereo unspecified)	HCMV inh -66, FMDV inh inconclusive (no result: Lassa entry inh, MARV entry inh)
N#CC1=C(N)NC(SCc2ccc(F)cc2)=C(C#N)C12CCCCC2	Lassa entry inh inconclusive, MARV entry inh 7.94µM
C=CCn1c(O)c(N=NC(=S)Nc2ccc(OC)cc2)c2ccccc21	Lassa entry inh inconclusive, MARV entry inh inconclusive, HCMV inh -71.6
Cc1ccc(C)c(N2CCN(C(=O)CCCN3C(=S)NC(C)(C)CC3C)CC2)c1 (stereo unspecified)	Lassa entry inh inconclusive, MARV entry inh inconclusive, HCMV inh -63.8, FMDV inh 22.4µM
O=S1(=O)N=C(Nc2nc3c(s2)CCCC3)c2ccccc21	Lassa entry inh 7.1µM, MARV entry inh inconclusive
COc1ccc(OCc2cccc(C(=O)NN)c2)cc1	Lassa entry inh inconclusive, MARV entry inh 4.1µM, FMDV inh 8.9µM
COc1ccc2c3c(c(=O)oc2c1)[C@H]1O[C@](c2ccsc2)(Cc2cc(C#N)ccc21)O3	none (no result: Lassa entry inh, HCMV inh, FMDV inh)
Cc1cn2cc(CNC(=O)CN3Cc4ccccc4OC(c4ccccc4F)C3)nc2s1 (stereo unspecified)	none (no result: Lassa entry inh, MARV entry inh, HCMV inh)
CCOC(=O)[C@]12CCCC=C1N(Cc1ccc3c(c1)OCO3)C(=O)[C@H](CC(=O)NCc1cccc(C(F)(F)F)c1)C2	HCMV inh -65 (no result: Lassa entry inh, MARV entry inh)
COc1cccc(C2(CC(=O)N3CCCCC3CO)CC(=O)N(C)C2=O)c1 (stereo unspecified)	none (no result: Lassa entry inh, MARV entry inh, HCMV inh)
O=[N+]([O-])c1ccc(N2CCCCCC2)c2nonc12	Lassa entry inh inconclusive
COc1ccc(N(CC(=O)N/N=C/c2cccs2)S(=O)(=O)c2ccccc2)cc1	Lassa entry inh inconclusive, HCMV inh -67
CCc1ccc(S(=O)(=O)NCc2nc3cccnc3n2Cc2cccc(OC)c2)cc1	none (no result: MARV entry inh)
Cc1c(NC(=O)/C(C#N)=C/c2ccccc2)c(=O)n(-c2ccccc2)n1C	none
COc1ccc(C2=CC(=O)N(CCC(N)=O)C2)cc1	none (no result: Lassa entry inh, MARV entry inh, FMDV inh)
Cc1ccc2cc(C#N)c(N3CCCN(C(=S)NCCCN(C)C)CC3)nc2c1	Lassa entry inh inconclusive, MARV entry inh 7.1µM
COc1ccc(CCNC(=O)c2cc(=O)[nH]c3ccccc23)cc1	MARV entry inh inconclusive (no result: Lassa entry inh)
C[C@H](CO)N1C[C@H](C)[C@H](CN(C)S(=O)(=O)c2cccs2)Oc2ncc(-c3cc4ccccc4o3)cc2C1=O	none (no result: Lassa entry inh, MARV entry inh)
CCOc1cc(CNc2ccccc2)cc(Br)c1OCC(=O)NC(C)(C)C	Lassa entry inh inconclusive, MARV entry inh inconclusive, HCMV inh -97 (no result: FMDV inh)
COC(=O)c1cc(=O)n(-c2ccccc2)c(=Nc2ccccc2)s1	FMDV inh 13µM
Cc1ccc(-c2c[n+](CC(=O)Nc3c(C)cccc3C)c3n2CCC3)cc1	HCMV inh -68 (no result: Lassa entry inh, MARV entry inh)
Cn1c(=O)c([N+](=O)[O-])c(-n2ccnc2)c2ccccc21	Lassa entry inh inconclusive, MARV entry inh inconclusive, FMDV inh 32µM
COC(=O)c1ccc(CSc2nnc(-c3ccncc3)o2)cc1	Lassa entry inh inconclusive, HCMV inh -67.7
CC(C)c1ccc(/C=C/C(=O)NC(=S)NN2CCOCC2)cc1	HCMV inh -98 (no result: Lassa entry inh, MARV entry inh)
Cc1ccc(N(Cc2ccco2)C(=O)c2ccc(N3CCCCC3)c([N+](=O)[O-])c2)cc1	Lassa entry inh inconclusive, MARV entry inh 23µM, HCMV inh -66
CC1=C(C(=O)OCc2ccccc2)C(c2cccc([N+](=O)[O-])c2)NC(=O)N1 (stereo unspecified)	none (no result: Lassa entry inh, MARV entry inh)
CCOc1cccc(C(=O)Nc2cccc(-c3nnc(-c4ccc(C)cc4)o3)c2)c1	MARV entry inh inconclusive, HCMV inh -70
COc1ccc(CNc2nc(C)c([N+](=O)[O-])c(C)c2C#N)cc1	HCMV inh inconclusive
